Assay [1] in a line: Quantitative High-Throughput drug screen in 47 multiple myeloma cell lines against the NCATS MIPE library collection: Karpas620_DSMZ cell viability assay (AID 1918959). Note: nearly all actives have a fitted effect of over 30% in size. The procedure, abridged:
(§1)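 Luminescent ATP measurement with CellTiter-Glo gives viability, scaled between DMSO-only wells (100%) and media-only wells (0%). Cells, 500 per well, faced library compounds for 48 hours at 37C.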

Assay [2] can be described thus: Quantitative High-Throughput drug screen in 47 multiple myeloma cell lines against the NCATS MIPE library collection: KMM1_JCRB cell viability assay (AID 1918960). Note: nearly all actives have a fitted effect of over 30% in size. In short, it runs like this: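 Myeloma cells at 500 per well in 1536-well format treated with MIPE 4.0 library by pin transfer for 48 h at 37C, 5% CO2. Viability from ATP luminescence (CellTiter-Glo), normalized to DMSO (100%) and media-only (0%) wells.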

Assay [3] in a line: Quantitative High-Throughput drug screen in 47 multiple myeloma cell lines against the NCATS MIPE library collection: JIM3_ECACC cell viability assay (AID 1918963; note: nearly all actives have a fitted effect of over 35% in size). The procedure, abridged:
as §1

Assay [4] can be described thus: Quantitative High-Throughput drug screen in 47 multiple myeloma cell lines against the NCATS MIPE library collection: H1112_PLB cell viability assay (AID 1918967; note: nearly all actives have a fitted effect of over 30% in size). In short, it runs like this:
(§2)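 Relative luminescence from CellTiter-Glo served as the viability signal, referenced to DMSO-treated (100%) and cell-free medium (0%) controls. Treatment lasted 48 hours at 37C with 500 cells per well.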

Assay [5] is described as follows: Quantitative High-Throughput drug screen in 47 multiple myeloma cell lines against the NCATS MIPE library collection: KMS27_JCRB cell viability assay (AID 1918970). Note: nearly all actives have a fitted effect of over 30% in size. The note with it: KMS27 myeloma cells, CellTiter-Glo ATP viability, 48 h; viability (% of DMSO): at 45.8 µM (top of the series). In short, it runs like this:
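ATP-based viability (CellTiter-Glo luminescence) is measured in cells treated 48 h with approved and investigational drugs at 37 °C. Controls are DMSO-only wells for full viability and media-only wells for none.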
(In general: In ATP-based viability assays light output follows the ATP content of the culture.)

A short description of assay [6]: Quantitative High-Throughput drug screen in 47 multiple myeloma cell lines against the NCATS MIPE library collection: KMS26_JCRB cell viability assay (AID 1918975). Note: nearly all actives have a fitted effect of over 45% in size. The procedure, abridged: (§3)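 Approved and investigational drugs from MIPE 4.0 were added by pin tool to 500 cells per well. After 48 hours at 37C, ATP-based CellTiter-Glo luminescence indicated remaining viability.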

A short description of assay [7]: Quantitative High-Throughput drug screen in 47 multiple myeloma cell lines against the NCATS MIPE library collection: MOLP8_DSMZ cell viability assay (AID 1918977). Note: nearly all actives have a fitted effect of over 45% in size. The procedure, abridged:
(§4)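 Inhibition of viability over 48 h was scored by ATP content (CellTiter-Glo) in 500-cell wells. Zero and full viability were defined by media-only and DMSO-only wells.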

The nature of assay [8]: Quantitative High-Throughput drug screen in 47 multiple myeloma cell lines against the NCATS MIPE library collection: NCIH929_DSMZ cell viability assay (AID 1918978). Note: nearly all actives have a fitted effect of over 35% in size. In short, it runs like this: as §4
Assay [9] can be described thus: Quantitative High-Throughput drug screen in 47 multiple myeloma cell lines against the NCATS MIPE library collection: OCIMY1_PLB cell viability assay (AID 1918979). Note: nearly all actives have a fitted effect of over 35% in size. In short, it runs like this: as §4
Assay [10] can be described thus: Quantitative High-Throughput drug screen in 47 multiple myeloma cell lines against the NCATS MIPE library collection: INA6_PLB cell viability assay (AID 1918965; note: nearly all actives have a fitted effect of over 55% in size). The procedure, abridged:
(§5)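 Steps: seed 500 cells per well; pin-transfer MIPE 4.0 library; incubate 48 h at 37C, 5% CO2, humidified; add CellTiter-Glo, 5 min room temperature; read luminescence.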

Assay [11] in a line: Quantitative High-Throughput drug screen in 47 multiple myeloma cell lines against the NCATS MIPE library collection: JJN3_DSMZ cell viability assay (AID 1918966; note: nearly all actives have a fitted effect of over 50% in size). In short, it runs like this:
as §2

The nature of assay [12]: Quantitative High-Throughput drug screen in 47 multiple myeloma cell lines against the NCATS MIPE library collection: Karpas25_ECACC cell viability assay (AID 1918968; note: nearly all actives have a fitted effect of over 35% in size). In short, it runs like this:
as §2

Assay [13] in a line: Quantitative High-Throughput drug screen in 47 multiple myeloma cell lines against the NCATS MIPE library collection: KMS12PE_JCRB cell viability assay (AID 1918972). Note: nearly all actives have a fitted effect of over 30% in size. The procedure, abridged:
as §5

The nature of assay [14]: Quantitative High-Throughput drug screen in 47 multiple myeloma cell lines against the NCATS MIPE library collection: KMS20_JCRB cell viability assay (AID 1918973). Note: nearly all actives have a fitted effect of over 45% in size. In short, it runs like this: as §2
Assay [15] can be described thus: Quantitative High-Throughput drug screen in 47 multiple myeloma cell lines against the NCATS MIPE library collection: JIM1_ECACC cell viability assay (AID 1918964). The procedure, abridged:
as §2

Assay [16] can be described thus: Quantitative High-Throughput drug screen in 47 multiple myeloma cell lines against the NCATS MIPE library collection: KMS12BM_JCRB cell viability assay (AID 1918971). Note: nearly all actives have a fitted effect of over 35% in size. In short, it runs like this:
as §3

The nature of assay [17]: Quantitative High-Throughput drug screen in 47 multiple myeloma cell lines against the NCATS MIPE library collection: MMM1_PLB cell viability assay (AID 1918976). Note: nearly all actives have a fitted effect of over 35% in size. In short, it runs like this:
as §4

The nature of assay [18]: Quantitative High-Throughput drug screen in 47 multiple myeloma cell lines against the NCATS MIPE library collection: KMS21BM_JCRB cell viability assay (AID 1918974). The note with it: ATP luminescence, 48 h; viability: at 45.8 µM (top of the series). The procedure, abridged:
as §2

By viability is commonly meant a read-out of living cells in per cent, often relative to untreated cells.

Results filed as inconclusive are left out. A number with no mark means an inactive call. The source made the active and inactive calls. Calls come from the whole dose curve; as a rule, active = well fitted curve in the direction sought with a large enough effect; inconclusive = small, poorly fitted or top-dose-only effect, or another doubt; inactive = no such curve, though single readings can be large; an effect the other way counts as inactive or inconclusive.
Potency is the fitted concentration of half-maximal effect.

With `CC(C)(C)[C@H](NC(=O)c1ccc(N)c(Cl)c1)C(=O)N1CCC[C@@H]1C(=O)N[C@H](C#N)CC(=O)O`, the viability (% of DMSO) in assay [1] is 126% [at 3.51 µM]; in [2], 90.2% [at 3.51 µM]; in assay [6], 125% [at 3.51 µM]. The viability, percent of control in assay [3] is 130% [at 3.51 µM]. Moreover, the results for the viability in [4] and in assay [9] were 116% [at 3.51 µM] and 103% [at 3.51 µM], respectively. For the same compound, the Potency in [5] is 1.05 µM (active). Also, the viability (% of control) in assay [7] is 110% [at 3.51 µM]. Besides, the viability, % of control in [8] is 122% [at 3.51 µM].
Consider `C[N+]1(C)[C@@H]2C[C@@H](OC(=O)C(O)(c3cccs3)c3cccs3)C[C@H]1[C@@H]1O[C@@H]12`, for which the Potency result in assay [1], in assay [2], in assay [3], in assay [10], in assay [11] and in assay [4] was “inactive” each time. In addition, the Potency entry in assay [12], in assay [5], in assay [13], in assay [14], in assay [7] and in assay [8] was “inactive” throughout. Further, in assay [9], the Potency result was “inactive”.
As for `C[C@@H]1C(=O)O[C@H]2CC34[C@H]5C[C@@H](C(C)(C)C)C36[C@H](OC(=O)[C@@H]6O)O[C@@]4(C(=O)O5)[C@]21O` (some centres undefined), the Potency entry in assay [1], in assay [2], in [3], in assay [15], in [10] and in [4] was “inactive” in each case. Further, the Potency entry in assay [12], in assay [16], in assay [13], in [14], in assay [6] and in assay [7] was “inactive” each time. Besides, the Potency result in assay [8] was “inactive”.
For the compound `C[C@@H]1[C@H](C)CC[C@]2(C(=O)O)CC[C@]3(C)C(=CC[C@@H]4[C@@]5(C)C[C@@H](O)[C@H](O)[C@@](C)(CO)[C@H]5CC[C@]43C)[C@@H]12`, the Potency result in assay [1], in assay [2], in assay [3], in assay [4], in [12] and in [5] was “inactive” throughout. In addition, the Potency entry in [13], in assay [14], in assay [6], in assay [7], in assay [8] and in assay [9] was “inactive” each time.
With `Cc1cnn(C)c1C(=O)Nc1cc(Nc2ccc3c(C=Cc4ccccn4)n[nH]c3c2)ccc1F`, the Potency in [1] is 20.9 µM (active); in assay [2], 1.66 µM (active); in assay [3] it was 5.26 µM (active); in assay [15], 10.5 µM (active); in [10], 4.18 µM (active); in [12], 4.69 µM (active). Besides, the Potency in assay [5] was 2.64 µM (active); in assay [13] it was 2.96 µM (active); in assay [6], 33.2 µM (active); in [17] it was 13.2 µM (active); in assay [8] it was 14.8 µM (active).
`C[C@H](NC(=O)C(C#N)=Cc1cccc(Br)n1)c1ccccc1`: the Potency in [1] was 11.8 µM (active); in [2], 10.5 µM (active); in [3] it was 2.09 µM (active); in [10], 1.87 µM (active); in [11], 4.18 µM (active); in assay [4], 2.35 µM (active). Besides, the Potency in [5] was 13.2 µM (active); in [16], 4.69 µM (active); in assay [13] it was 16.6 µM (active); in assay [14], 2.35 µM (active); in assay [6], 2.35 µM (active); in [17] it was 7.43 µM (active). In addition, the figures for the Potency in assay [7], in [8] and in assay [9] were 2.35 µM (active), 1.66 µM (active) and 7.43 µM (active), respectively.
Turning to `Cc1onc(-c2ccccc2)c1C(=O)N[C@@H]1C(=O)N2[C@@H](C(=O)O)C(C)(C)S[C@@H]12`, the Potency entry in assay [1], in [2], in [3], in assay [15], in assay [4] and in assay [12] was “inactive” each time. Further, the Potency entry in assay [16], in [13], in assay [18], in assay [6] and in assay [8] was “inactive” throughout.
For the compound `CC(=O)O[C@H]1C[C@@H]2CC[C@H]3[C@H]4C[C@H]([N+]5(C)CCCCC5)[C@@H](OC(C)=O)[C@@]4(C)CC[C@@H]3[C@@]2(C)C[C@H]1[N+]1(C)CCCCC1`, the Potency entry in assay [1], in [2], in [3], in assay [15], in assay [10] and in assay [4] was “inactive” throughout. In addition, the Potency result in assay [12], in assay [5], in assay [16], in [13], in [14] and in assay [7] was “inactive” in each case. In addition, the Potency entry in assay [8] and in [9] was “inactive” throughout.
For `CCCCOc1ccc(C(=O)Nc2ccc(F)cc2F)cc1`, the Potency result in [1], in assay [2], in assay [3], in assay [15], in [4] and in [12] was “inactive” each time. In addition, in assay [5], the Potency entry is “inactive”. Further, the viability in [18] was 103% (active).
`CC(C(C)N1CC(=O)NC(=O)C1)N1CC(=O)NC(=O)C1` (centres undefined): the Potency entry in assay [1], in assay [2], in assay [3], in assay [12], in assay [14] and in assay [8] was “inactive” in each case. Further, the Potency result in assay [9] was “inactive”. The Potency in assay [16] was 0.59 µM (active); in assay [13], 1.32 µM (active); in assay [18] it was 0.332 µM (active); in assay [7], 0.0105 µM (active).
Regarding `N=c1ccn2c(n1)O[C@H]1[C@@H](O)[C@@H](CO)O[C@H]12`, the Potency was 16.6 µM (active) in [1]; 10.5 µM (active) in assay [2]; 4.18 µM (active) in assay [10]; 5.9 µM (active) in assay [5]; 0.059 µM (active) in assay [16]; 11.8 µM (active) in [13]. Besides, the Potency was 2.96 µM (active) in assay [18] and 16.6 µM (active) in assay [8]. Further, the Potency entry in assay [3], in assay [15], in assay [11], in assay [6] and in assay [9] was “inactive” throughout.
As for `Nc1nc(=O)n([C@H]2C[C@H](O)[C@@H](CO)O2)cc1F`, the Potency entry in assay [1], in [11], in [4], in assay [12], in assay [6] and in assay [9] was “inactive” throughout. Further, the Potency was 0.0074 µM (active) in assay [2]; 1.32 µM (active) in assay [3]; 0.0296 µM (active) in assay [10]; 0.0418 µM (active) in assay [5]; 0.059 µM (active) in [13]; 16.6 µM (active) in assay [8].
Regarding `COc1ccc(C(C)=O)c(O)c1`, the Potency entry in assay [1], in assay [2], in assay [3], in [15], in [10] and in [11] was “inactive” in each case. Besides, the Potency result in assay [4], in assay [13], in assay [14], in assay [7], in assay [8] and in assay [9] was “inactive” in each case.

Values taken from PubChem BioAssay (NCATS).
